Rab9 promoter act: activates the Rab9 promoter | Huh7 Rab9 promoter-luciferase reporter, luminescence, 24 h | Potency, µM (titrated, usually from 9.22 µM), usual class: activators | 2.8% of 320,000 active | AID 485297; note: nearly all actives have a fitted effect of over 60% in size
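Cell-based reporter: Huh7 stable for Rab9 promoter-driven luciferase, plated in reduced-serum medium with 10% FBS at 1500 cells/well, compound-treated 24 h at 37 °C, luminescence read after 10 min reagent.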
ELG1 genotox: inducers of genotoxicity in HEK293T ELG1-luciferase cells; HEK293T ELG1-luciferase reporter, luminescence, 16 h; Potency, µM (doses to about 46 µM), hits mostly activators; 1.3% of 330,000 active; AID 504466; note: nearly all actives have a fitted effect of over 60% in size
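16 hr compound incubation (37 °C, 5% CO2) of HEK293T cells carrying luciferase-tagged ELG1; luciferase then measured by ONE-Glo luminescence after 30 min at RT.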
FLuc modulator: inhibits or activates purified firefly luciferase, miR-21 counter-screen. P08659. 6.9% of 360,000 active. purified FLuc, Km substrates, luminescence inhibition. Potency, µM (titrated, usually from 57.5 µM), usual class: inhibitors; note: nearly all actives have a fitted effect of over 55% in size
Target sequence (P08659 whole entry, looked up): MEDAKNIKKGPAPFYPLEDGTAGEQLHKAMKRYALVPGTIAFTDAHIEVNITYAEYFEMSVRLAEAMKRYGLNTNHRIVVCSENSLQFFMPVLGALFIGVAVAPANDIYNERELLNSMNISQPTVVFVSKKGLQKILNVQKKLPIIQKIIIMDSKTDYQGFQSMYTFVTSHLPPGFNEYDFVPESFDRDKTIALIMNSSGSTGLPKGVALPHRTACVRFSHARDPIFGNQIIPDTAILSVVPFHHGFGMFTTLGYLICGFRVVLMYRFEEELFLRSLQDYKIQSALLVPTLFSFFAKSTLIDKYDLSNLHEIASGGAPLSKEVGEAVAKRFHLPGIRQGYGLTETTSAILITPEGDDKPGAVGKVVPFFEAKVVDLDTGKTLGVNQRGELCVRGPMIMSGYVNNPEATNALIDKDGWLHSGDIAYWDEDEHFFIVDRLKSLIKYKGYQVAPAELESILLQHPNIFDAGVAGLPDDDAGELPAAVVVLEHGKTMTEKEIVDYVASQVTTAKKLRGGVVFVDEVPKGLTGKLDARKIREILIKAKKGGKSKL
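Purified P. pyralis luciferase, 10 nM final, with Km-level 10 uM D-luciferin and 10 uM ATP in 50 mM Tris acetate pH 7.5, 10 mM Mg acetate, 0.01% Tween-20, 0.05% BSA; 6-point qHTS titration about 60 µM downward; luminescence read.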
ELG1 DNA repair: ELG1-dependent DNA repair inhibition | AID 504467 | 2.3% of 330,000 active | HEK293T ELG1-luciferase reporter, luminescence, 16 h; DNA damage induced by 5-fluorouridine | Potency, µM (top dose mostly 46.1 µM), hits mostly inhibitors; note: nearly all actives have a fitted effect of over 55% in size
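Luminescence from the luciferase reporter, measured 30 min after ONE-Glo reagent at room temperature, was the read-out. Beforehand, 2,000 cells per well were exposed for 16 hr at 37 °C to 5-fluorouridine together with compound or vehicle.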
NPC1 promoter act: NPC1 promoter activation. Huh7 NPC1 promoter luciferase reporter, 24 h. Potency, µM (doses to about 9.22 µM), most hits filed as activators. 2.4% of 320,000 active; note: nearly all actives have a fitted effect of over 60% in size
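Quantitative HTS used a cell-based reporter: Huh7 cells stably bearing the NPC1 promoter upstream of luciferase were treated with compounds for 24 h, and promoter activation was read as luminescence.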
SMN2 splice up: increases expression of the SMN2 splice variant; HEK293 SMN2-luciferase splicing reporter, luminescence, 30-36 h; Potency, µM (top dose mostly 46.1 µM), hits mostly activators; 2.8% of 210,000 active; note: nearly all actives have a fitted effect of over 55% in size
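qHTS luciferase splicing reporter: luminescence rises when SMN2 exon 7 is included in transfected HEK293 cells. Compound exposure lasted 30-36 h at 37C, with 4.5 mM final sodium butyrate as control, followed by a ONE-Glo read.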
Each line names hits and unclear results; the compound was inactive in the other large screens. Only some compounds are listed: those with a hit (about 9.4% of all), similar ones and a draw of the others. Calls come from the whole dose curve; as a rule, active = well fitted curve in the direction sought with a large enough effect; inconclusive = small, poorly fitted or top-dose-only effect, or another doubt; inactive = no such curve, though single readings can be large; an effect the other way counts as inactive or inconclusive.

O=C(Nc1cccc(Cl)c1)N1CCc2ccccc2C1	Rab9 promoter act 3.16µM, ELG1 genotox inconclusive, FLuc modulator 9.53µM, ELG1 DNA repair inconclusive, NPC1 promoter act 2.82µM (no result: SMN2 splice up)
O=S(=O)(NC[C@@H]1CCC[C@H](CNS(=O)(=O)c2c(F)cccc2F)C1)c1ccc2c(c1)OCCO2	none (no result: ELG1 genotox, ELG1 DNA repair, SMN2 splice up)
COC(=O)C1=C(C)N(Cc2ccccc2)C(=NCc2ccco2)N[C@H]1c1ccc(Br)cc1	none (no result: Rab9 promoter act, ELG1 genotox, ELG1 DNA repair, NPC1 promoter act, SMN2 splice up)
COC(=O)CCc1sc(Nc2ccccc2)nc1-c1ccc(OC)cc1	ELG1 genotox inconclusive, FLuc modulator 24µM, ELG1 DNA repair inconclusive, SMN2 splice up inconclusive
Cc1cc(C)n2nc(C(=O)Nc3ccc4c(c3)CCC4)nc2n1	Rab9 promoter act 3.55µM, ELG1 genotox inconclusive, FLuc modulator 13.5µM, ELG1 DNA repair inconclusive, NPC1 promoter act inconclusive, SMN2 splice up 11.2µM
COc1ccc(Nc2nc(C)cc(C)n2)cc1Cl	Rab9 promoter act inconclusive, ELG1 genotox inconclusive, FLuc modulator 19µM, ELG1 DNA repair inconclusive, NPC1 promoter act inconclusive (no result: SMN2 splice up)
CCc1nnc(SC(CC)C(=O)Nc2cccc(OC)c2)c2cc3oc(C)cc3n12 (stereo not given)	none (no result: Rab9 promoter act, ELG1 genotox, ELG1 DNA repair, NPC1 promoter act, SMN2 splice up)
O=c1[nH]c2ccc(NCc3ccccc3OCc3ccc(Cl)cc3)cc2[nH]1	FLuc modulator inconclusive, ELG1 DNA repair 8.2µM (no result: SMN2 splice up)
CCc1ccccc1	none (no result: Rab9 promoter act, ELG1 genotox, FLuc modulator, ELG1 DNA repair, NPC1 promoter act)
COCCNC(=O)c1cc2oc3ccccc3c2n1C	Rab9 promoter act 3.2µM, ELG1 genotox inconclusive, FLuc modulator 9.5µM, ELG1 DNA repair inconclusive (no result: SMN2 splice up)
COCCCN(C(=O)c1ccccc1)c1nc(-c2ccc(OC)cc2)cs1	ELG1 DNA repair inconclusive (no result: SMN2 splice up)
COc1ccc(-c2csc(NCc3ccco3)n2)cc1	Rab9 promoter act 0.56µM, ELG1 genotox inconclusive, FLuc modulator 1.1µM, ELG1 DNA repair inconclusive, NPC1 promoter act 0.89µM, SMN2 splice up 13µM
COc1ccc(Cn2c(SCc3ccc(C(=O)NC(C)c4ccccc4)cc3)nc3cccnc32)cc1 (stereo not given)	FLuc modulator inconclusive (no result: Rab9 promoter act, ELG1 genotox, ELG1 DNA repair, NPC1 promoter act)
COc1ccc(N2CCN(Cc3nc4c(c(=O)[nH]c(=O)n4C)n3CCCc3ccccc3)CC2)cc1	ELG1 DNA repair 8.9µM
CCCN(CCC)C(=O)Cn1c(=O)n(CCCCCC(=O)NCc2ccccc2Cl)c(=O)c2sccc21	none (no result: Rab9 promoter act, ELG1 genotox, ELG1 DNA repair, NPC1 promoter act)
O=C(Nc1nc2ccccc2s1)C1CCCO1 (stereo not given)	Rab9 promoter act inconclusive, ELG1 genotox 5.8µM, FLuc modulator 15.1µM, ELG1 DNA repair inconclusive, NPC1 promoter act 1.12µM, SMN2 splice up 12.6µM
Cc1ccoc1C(=O)Nc1ccc(CC(=O)O)cc1	ELG1 genotox inconclusive, FLuc modulator 1.69µM, ELG1 DNA repair inconclusive, SMN2 splice up inconclusive
O=C(/C=C/c1ccco1)Nc1nc(-c2ccccn2)cs1	Rab9 promoter act inconclusive, FLuc modulator 21µM, ELG1 DNA repair inconclusive, NPC1 promoter act inconclusive, SMN2 splice up inconclusive
CCC(O)OC(O)CC (stereo not given)	none (no result: Rab9 promoter act, ELG1 genotox, FLuc modulator, ELG1 DNA repair, NPC1 promoter act)
Cc1cc(NC(=O)CSc2nc(CCC3CCCC3)nc3ccccc23)no1	ELG1 DNA repair inconclusive
O=C(Nc1sc2c(c1C(=O)O)CCCCC2)c1ccccc1F	Rab9 promoter act 4µM, FLuc modulator 11µM, NPC1 promoter act 3.2µM, SMN2 splice up 5.6µM
Cc1cc(C)c(C)c(OCC(=O)O/N=C(\N)c2ccncc2)c1	none (no result: SMN2 splice up)
CCc1ccc(C2N=C(N)Nc3nc4ccccc4n32)cc1 (stereo not given)	none (no result: Rab9 promoter act, ELG1 genotox, ELG1 DNA repair, NPC1 promoter act)
CC(=O)Nc1ccc(C)cc1-c1nc2ccccc2n(CC(=O)c2ccc(C)c(C)c2)c1=O	none (no result: Rab9 promoter act, ELG1 genotox, ELG1 DNA repair, NPC1 promoter act, SMN2 splice up)
N#CCCSC(=S)[C@H]1CCCC1=N	none (no result: Rab9 promoter act, ELG1 genotox, FLuc modulator, ELG1 DNA repair, NPC1 promoter act)
CCOc1ccc2nc(NCCCNC(=O)c3cc(OC)c(OC)c(OC)c3)c(C#N)cc2c1	ELG1 DNA repair 6.5µM (no result: SMN2 splice up)
CN(C)c1ccc(C(=O)Nc2ccc(CN3CCS(=O)(=O)CC3)cc2)cc1	FLuc modulator 13µM, ELG1 DNA repair inconclusive (no result: SMN2 splice up)
Cc1cccc(OCC(=O)Nc2nnc(S(=O)(=O)N3CCc4ccccc43)s2)c1	none (no result: Rab9 promoter act, ELG1 genotox, ELG1 DNA repair, NPC1 promoter act, SMN2 splice up)
CC(C)c1cc(C(N)=O)c(NC(=O)c2cccc(COc3ccc(Cl)cc3)c2)s1	Rab9 promoter act 2µM, ELG1 genotox 0.731µM, FLuc modulator 1.51µM, ELG1 DNA repair inconclusive, NPC1 promoter act 0.316µM, SMN2 splice up 1.78µM
CC(Nc1oc(-c2ccccc2)nc1-c1cccc2ccccc12)c1ccccc1 (stereo not given)	none (no result: Rab9 promoter act, ELG1 genotox, FLuc modulator, ELG1 DNA repair, NPC1 promoter act)
COc1cccc(CN2CCCN(Cc3ccc(F)cc3)S2(=O)=O)c1	none (no result: Rab9 promoter act, ELG1 genotox, ELG1 DNA repair, NPC1 promoter act, SMN2 splice up)
CN(C)c1ccc(C(=O)Nc2ccc(-c3nc4ccccc4o3)cc2)cc1	none (no result: Rab9 promoter act, ELG1 genotox, ELG1 DNA repair, NPC1 promoter act)
COc1ccc(-c2nc(C)c(CCNC(=O)C(=O)Nc3cc(C)cc(C)c3)s2)cc1OC	none (no result: Rab9 promoter act, ELG1 genotox, ELG1 DNA repair, NPC1 promoter act, SMN2 splice up)
O=C(Nc1ccc(OCc2ccccc2)cc1)c1cccs1	Rab9 promoter act 4.47µM, ELG1 genotox inconclusive, FLuc modulator 16.9µM, ELG1 DNA repair inconclusive, NPC1 promoter act 2.82µM (no result: SMN2 splice up)
c1ccc(-c2cc(N3CCOCC3)nc(-c3ccccc3)n2)cc1	none
CCCC(=O)Nc1nnc(SCc2cc(=O)c3cc(C)ccc3[nH]2)s1	none (no result: Rab9 promoter act, ELG1 genotox, ELG1 DNA repair, NPC1 promoter act, SMN2 splice up)
CCCCCC(=O)Nc1ccc(-c2csc(C)n2)cc1	Rab9 promoter act inconclusive, FLuc modulator 15µM, ELG1 DNA repair inconclusive, SMN2 splice up inconclusive
CC1=C/C(=C(/c2ccc(O)c(C)c2)c2ccccc2S(=O)(=O)O)C=CC1=O	FLuc modulator inconclusive (no result: SMN2 splice up)
COCc1cc(=O)n2c(-c3ccccc3OC)n[nH]c2n1	none

High-throughput results deposited in PubChem by National Center for Advancing Translational Sciences (NCATS).
